BoNT A protease: BoNT/A light chain protease inhibitors, primary screen, biochemical, flow cytometry, MLPCN library. Botulinum neurotoxin type A light chain protease (Clostridium botulinum A str. ATCC 3502). multiplex microsphere protease substrate cleavage. inhibition, % at 10 µM. 0.17% of 360,000 active. AID 588499, 2011
Bead autofluor: counter-screen for toxin protease inhibitors: compound fluorescence | compound autofluorescence counterscreen, microsphere flow cytometry; stronger effect = higher value | fluorescence intensity (test concentration not listed) | 3.1% of 360,000 active; in the data active = fluorescence intensity above about 16000; inconclusive = no clear call, values can overlap the other calls
BoNT F protease: BoNT/F light chain protease inhibitors, primary screen, biochemical, flow cytometry, MLPCN library; Botulinum neurotoxin type F light chain protease (Clostridium botulinum); Multiplex microsphere protease cleavage assay; inhibition, % at 10 µM; 0.22% of 360,000 active; AID 588497, 2011; in the data active = inhibition above about 35%, passing the limit was not always enough; inconclusive = no clear call, values can overlap the other calls
MazF activator: activators of E. coli MazEF toxin-antitoxin RNase, primary screen, biochemical, fluorescence, uHTS | FAM/BHQ RNA-DNA oligo cleavage fluorescence, 5 h | activation, % at 20 µM | 0.32% of 350,000 active | AID 504720, 2011; in the data active = activation above about 50%
Target sequence (P0AE70 whole entry, looked up): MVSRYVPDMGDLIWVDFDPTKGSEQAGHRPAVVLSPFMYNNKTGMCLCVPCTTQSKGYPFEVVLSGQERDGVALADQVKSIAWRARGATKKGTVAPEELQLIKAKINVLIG
PfHsp40 yeast: rescue of yeast from PfHsp40 toxicity, primary screen, S. cerevisiae, ATP luminescence | S. cerevisiae expressing PfHsp40, growth rescue | growth rescue, % at 12.5 µM | 0.68% of 340,000 active | AID 504582, 2011; in the data active = growth rescue above about 28%, passing the limit was not always enough; inconclusive = no clear call, values can overlap the other calls;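 also: yeast W303a lacking pdr1 and pdr3 grown in galactose medium; growth measured after three days at 30 °C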
Anthrax LF inh2: Bacillus anthracis LF protease inhibitors, primary screen, biochemical, multiplex microsphere, MLPCN library; Lethal factor (Bacillus anthracis), P15917; multiplex microsphere protease cleavage assay; inhibition, % at 10 µM; 0.12% of 360,000 active; AID 588501, 2011
Numbers stand for hits; 0 = inactive; ? = inconclusive; - = not tested or not shown. Most compounds without a hit are left out; they make up all but 4.3% or so of the library. Rule as the data show it, unless noted: active = inhibition above about 30%; inconclusive = no clear call, values can overlap the other calls; inactive = below that.

SMILES | BoNT A protease | Bead autofluor | BoNT F protease | MazF activator | PfHsp40 yeast | Anthrax LF inh2
CCOc1ccc(C2C(C#N)=C(N)Oc3cc(O)ccc32)cc1OCC (stereo unspecified) | 0 | 0 | 0 | 0 | 0 | 0
O=C(CCC(=O)Nc1ccccc1)NNC(=O)c1cccs1 | 0 | 21744 | 0 | 0 | 0 | 0
O=C(C1CCCCN1S(=O)(=O)c1ccccc1)N1CCN(C(c2ccccc2)c2ccccc2)CC1 (stereo unspecified) | 0 | 20580 | 0 | 0 | 0 | 0
Nc1nonc1C(=O)NCCNCc1c(OCc2ccccc2F)ccc2ccccc12 | 0 | 0 | 0 | 59 | 0 | 0
COCCn1c(N)c(C(=O)OCc2ccccc2)c2nc3ccccc3nc21 | 0 | 20725 | 0 | 0 | 0 | 0
CCOC(=O)c1sc(NC(=O)Cn2nnc3sc4c(c3c2=O)CCCC4)nc1C | 0 | 0 | 0 | 0 | 0 | 0
COC(=O)c1cn(C)c2ccc(S(=O)(=O)N3CCCC3)cc2c1=O | 0 | 20045 | 0 | 0 | 0 | 0
CC(CC(=O)N(C)CC(=O)Nc1ccc(N2CCOCC2)cc1)c1ccccc1 (stereo unspecified) | 0 | 0 | 0 | 0 | 0 | 0
Cc1ccc(S(=O)(=O)NC(=NCC(=O)O)c2ccc(F)cc2)cc1 | 0 | 25722 | 0 | 0 | 0 | 0
Cc1ccc(N2CC(C(=O)Nc3nc4ccc(S(C)(=O)=O)cc4s3)CC2=O)cc1 (stereo unspecified) | 0 | 0 | 0 | 0 | 0 | 0
CCOC(=O)c1c(-c2cc(OC)c(OC)c(OC)c2)csc1NC(=O)c1ccccc1 | 0 | 0 | 0 | 0 | - | 0
Cc1ccc(NC(C)c2cc(Cl)ccc2O)cc1 (stereo unspecified) | ? | 21916 | 0 | 0 | 0 | 0
O=C(NC(=S)NCc1ccccc1Cl)c1cccs1 | 0 | 0 | 0 | 0 | 0 | 0
COc1cc(CNCCNC(=O)c2nonc2N)ccc1OCc1ccc(Cl)nc1 | 0 | 0 | 0 | 0 | 0 | 0
COc1ccc(CCNC(=O)COC(=O)Cn2cnc3c2c(=O)n(C)c(=O)n3C)cc1 | 0 | 0 | 0 | 0 | 0 | 0
CC(C)(C)c1ccc(C(=O)NC(=O)COC(=O)CCS(=O)(=O)c2ccccc2)cc1 | 0 | ? | 0 | 0 | 0 | 0
COCc1n[nH]c(=S)n1-c1cccc2ccccc12 | 0 | 23066 | 0 | 0 | 0 | 0
OC(c1ccc(Cl)c(F)c1)c1ncc(-c2ccc(F)cc2)[nH]1 (stereo unspecified) | 0 | 0 | 0 | - | - | 0
COc1ccc(NC(=O)c2cccnc2C(=O)O)c(OC)c1 | 0 | 20348 | 0 | 0 | 0 | 0
Cc1ccc(S(=O)(=O)N2CCN(C(=O)COC(=O)CCOc3ccc(C(C)(C)C)cc3)CC2)cc1 | 0 | 0 | 0 | 0 | 0 | 0
CCOC(=O)C1(CCCc2ccccc2)CCN(S(C)(=O)=O)CC1 | 0 | 0 | 0 | 0 | 0 | 0
CCc1c(C)c(C#N)c2nc3ccccc3n2c1NCCN(C)C | 0 | 17739 | 0 | 0 | 0 | 0
CCN(CC)S(=O)(=O)c1ccc2c(c1)nc(SCn1nnc3ccccc3c1=O)n2CC | 0 | 23084 | 0 | 0 | 0 | 0
CN(C)C(=O)CSc1nnc(CCNC(=O)OC(C)(C)C)o1 | 0 | 22750 | 0 | 0 | 0 | 0
C/C(CCS(=O)(=O)c1ccccc1)=N/O | 0 | 0 | 0 | 0 | - | 0
SMILES | BoNT A protease | Bead autofluor | BoNT F protease | MazF activator | PfHsp40 yeast | Anthrax LF inh2
Cc1ccc(-c2nnn(CC(=O)NC(=O)NC3CCCCC3)n2)cc1 | 0 | 0 | 0 | 0 | 0 | 0
COC(=O)C1C2C=CC3(CN(Cc4ccco4)C(=O)C13)O2 (stereo unspecified) | 0 | 0 | 0 | 0 | 0 | 0
Cc1cc(C)cc(NC(=O)CSCc2cc(=O)n3ccsc3n2)c1 | 0 | 0 | 0 | 0 | 0 | 0
O=C(N/N=C/c1ccncc1)c1cccc(S(=O)(=O)Nc2ccc(Cl)cc2)c1 | 0 | 0 | 0 | 0 | 0 | 0
COc1ccc(NC(=O)c2ccccc2SC)c(OC)c1 | 0 | 0 | 0 | 0 | 0 | 0
O=C(c1cc(-c2cccs2)on1)N1CCOCC1 | 0 | 21693 | 0 | 0 | 0 | 0
O=C(C(=O)N1CCN(c2ccccc2)CC1)c1cn(CC(=O)N2CCCCCC2)c2ccccc12 | 0 | 0 | 0 | 0 | 0 | 0
COc1ccc(C(=O)Nc2nc(N)n(-c3ccccc3)n2)cc1OC | 0 | 0 | ? | 0 | 0 | 0
CCOC(=O)c1[nH]c(COC(=O)CCOc2ccccc2OC)c(C(=O)OCC)c1C | ? | 23144 | 0 | 0 | 0 | 0
CC(NC(=O)C1CCC(=O)N1Cc1ccccc1Cl)c1ccccc1 (stereo unspecified) | 0 | 0 | 0 | 0 | - | 0

Assay outcomes as filed in PubChem.
